Data taken from PubChem BioAssay (EPA / NIEHS).
More than one record can exist for a structure, and the calls need not agree. Active and inactive are the calls of the source. How the source made its calls: active means hit-call score of the fitted dose curve at least 0.9, where 1 is the maximum; inactive means score below 0.9.

Read-out: CD40, CD40 (gene 958)
Test: BSK_LPS_CD40: BioMAP Diversity Plus: LPS Assay for CD40 Biomarker Activity (AID 2283076)
Conditions: primary human HUVEC with PBMC; actives raise or lower the signal
Procedure: BSK_LPS is a cell-based, multiplexed-readout assay that uses umbilical vein endothelium and peripheral blood mononuclear cells, a human vascular primary cell co-culture, with measurements taken at 24 hours after chemical dosing in a 96-well plate.BSK_LPS_CD40 is an assay component measured in the BSK_LPS assay. It measures CD40 antibody related to regulation of gene expression using ELISA technology.Data from the assay component BSK_LPS_CD40 was analyzed into 1 assay endpoint. This assay endpoint, BSK_LPS_CD40, was analyzed with bidirectional fitting relative to DMSO as the negative control and baseline of activity. Using a type of binding reporter, gain or loss-of-signal activity can be used to understand changes in the signaling as they relate to the gene CD40. Furthermore, this assay endpoint can be referred to as a primary readout, because this assay has produced multiple assay endpoints where this one serves a signaling function. To generalize the intended target to other relatable targets, this assay endpoint is annotated to the cytokine intended target family, where the subfamily is inflammatory factor.
The levels of cell surface (or secreted, indicated by the prefix "s") biomarker endpoints were measured by ELISA. Overt cytotoxicity to cells in confluent adherent cultures (all systems other than the BT system) was assessed by measuring total protein levels using sulforhodamine B (SRB) staining in parallel cultures at the time of biomarker measurements, indicated as SRB endpoints. For proliferation assays for adherent cell types, individual cell types are cultured at sub-confluence and relative cell numbers quantified by SRB staining at time points optimized for each system (48 h: 3C and CASM3C systems; 72 h: BT and HDF3CGF systems; 96 h: SAg system). SRB was performed by staining cells with 0.1% SRB after fixation with 10% TCA and reading wells at 560 nm.Viability and proliferation of PBMC (T cells) was quantified by Alamar Blue reduction for the SAg and BT systems. For PBMC viability (referred to as PBMC Cytotoxicity within the assay endpoint names), cells were plated (75,000/well in a 96-well plate) and then chemical samples added for 1 h before addition of activators, SEB and TSST-1 (20 ng/mL final concentration each). Cells were incubated for 90 h. Then, Alamar Blue (20 uL/well) (Invitrogen, Cat DAL1100) was added for 6 h, and the plates were read with a fluorescence microplate reader at 546/580 nm (excitation/emission). For PBMC proliferation, cells were plated and activated as above but incubated for only 16 h prior to addition of Alamar Blue. Plates were read after 6 h.

| Structure (SMILES) | outcome | AC50 |
| --- | --- | --- |
| O=C(O)c1ccccc1C(c1ccc(O)cc1)c1ccc(O)cc1 | inactive |  |
| CCCCCCCCOC(=O)CCCCCCCCC(=O)OCCCCCCCC | inactive |  |
| c1ccc2c(c1)Cc1ccccc1-2 | inactive |  |
| Oc1cccc(O)c1 | inactive |  |
| CN(C)C=O | inactive |  |
| CCCCC(CC)COC(=O)CCCCC(=O)OCC(CC)CCCC (stereo not given) | inactive |  |
| CC[C@H](C)[C@@H](C(=O)O)n1sc2ccccc2c1=O | inactive |  |
| CCCCCCCCCCCCc1ccccc1S(=O)(=O)O | inactive |  |
| CC(C)CCCCCCOC(=O)CCCCC(=O)OCCCCCCC(C)C | inactive |  |
| CN1CCN(c2ccccc2/C=C2\SCCN(c3ccc(Cl)c(Cl)c3)C2=O)CC1 |  | 7.34 µM (active) |
| CC(C)(C)c1cccc(C(C)(C)C)c1O | inactive |  |
| CC(O)CO (stereo not given) | inactive |  |
| COCC(C)O (stereo not given) | inactive |  |
| CCN(CC)CCNc1ccc(CNC=O)c2sc3ccc(OC)cc3c(=O)c12 |  | 35.4 µM (active) |
| Cc1cc(CCN2CCN(c3nsc4ccccc34)CC2)cc2c1NC(=O)CC2(C)C |  | 14.3 µM (active) |
| NC(=O)N1C(=O)C(C(=O)c2cc(Cl)cs2)c2cc(F)c(Cl)cc21 (stereo not given) |  | 17.7 µM (active) |
| CC(C)(C)c1cc(C(C)(C)C)c(O)c(C(C)(C)C)c1 | inactive |  |
| Cc1cc(C)c(O)c(C)c1 | inactive |  |
| CCCCCCCCCCCCCC[N+](C)(C)C |  | 4.57 µM (active) |
| CCC(=C(c1ccc(O)cc1)c1ccc(OCCN(C)C)cc1)c1ccccc1 |  | 7.71 µM (active) |

| Structure (SMILES) | outcome | AC50 |
| --- | --- | --- |
| COC(=O)CCCCC(=O)OC | inactive |  |
| CN1CCC[C@H]1c1cccnc1 | inactive |  |
| c1ccc2c(c1)ccc1ccccc12 | inactive |  |
| ClC1=C(Cl)C(Cl)(Cl)C(Cl)=C1Cl |  | 10.2 µM (active) |
| CCCCCCCCCCCCCCCS(=O)(=O)Oc1ccccc1 | inactive |  |
| CCCCCCCCCCCCN1CCCC1=O |  | 32.2 µM (active) |
| C=C(C)C(=O)OCCC(F)(F)C(F)(F)C(F)(F)C(F)(F)C(F)(F)C(F)(F)F | inactive |  |
| N#C[C@@H]1CC(F)(F)CN1C(=O)CNC1CC2CCC(C1)N2c1ncccn1 (stereo not given in full) |  | 4.2 µM (active) |
| CC1=C(/C=C/C(C)=C/C=C/C(C)=C/C(=O)O)C(C)(C)CCC1 |  | 4.45 µM (active) |
| O=c1c(-c2ccc(O)cc2)coc2cc(O)ccc12 | inactive |  |
| Cc1oc(-c2ccccc2)nc1CCOc1ccc(C[C@H](Nc2ccccc2C(=O)c2ccccc2)C(=O)O)cc1 |  | 30.2 µM (active) |
| CCc1ccc(CCOc2ccc(CC3SC(=O)NC3=O)cc2)nc1 (stereo not given) | inactive |  |
| CCc1nn(C2CCCCC2)c2cc(C3(C#N)CCC(C(=O)O)CC3)ccc12 (stereo not given) |  | 2.51 µM (active) |
| CCCOc1sc(C(=O)N2CCC(c3cc(CN)ccc3F)CC2)c(C)c1Br |  | 7.91 µM (active) |
| c1ccc2cc3c(ccc4ccccc43)cc2c1 | inactive |  |
| O=[N+]([O-])c1ccc(O)cc1 | inactive |  |
| OCCC(F)(F)C(F)(F)C(F)(F)C(F)(F)C(F)(F)C(F)(F)F | inactive | 40.8 µM (active) |
| Nc1cccc2c(N)cccc12 | inactive |  |
| CC#C[C@]1(O)CC[C@H]2[C@@H]3CCC4=CC(=O)CCC4=C3[C@@H](c3ccc(N(C)C)cc3)C[C@@]21C |  | 33.8 µM (active) |
